We go through 17 compounds from publication PMC5540273 (PLoS ONE, 2017).

Structures are written as SMILES.

Some test systems named below: KIT-autoinhibited; KIT; LATS1; LATS2; LCK; LIMK1; LIMK2; LRRK2.
What all share (conditions): concentration: 1 μM, replicates: in singlicate; n = 1
Another assay concerns T1, LKB1.
T1 construct: gene STK11

A further assay concerns T2, LOK.
T2 construct: gene STK10
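Also: KINOMEscan kinase panel screen.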

For `CSc1ccc(-c2cc3ncnc(SCC(=O)O)c3s2)cc1`, the “%Inh” value is reported as 0% in the assay with KIT-autoinhibited; 51% with KIT; 7% with LATS1; 4% with LATS2; 0% with LCK; 0% in the assay on LIMK1. Besides, the “%Inh” value in the assay on LIMK2 was found to be 0%; in the assay on LKB1 it was 0%; with LOK, 19%; in the assay on LRRK2, 0%.

Consider `O=C(NCCNc1ccnc(Nc2ccc(F)cc2)n1)c1cc2ccccc2s1` [GSK1379874], for which the “%Inh” value in the assay on KIT-autoinhibited is on record as 0%; in the assay with KIT it was 0%; in the assay on LATS1 it was 0%; in the assay with LATS2, 0%; in the assay with LCK, 12%; in the assay on LIMK1, 0%. For the same compound, the “%Inh” value in the assay on LIMK2 worked out at 25%; with LKB1, 1%; in the assay with LOK, 0%; with LRRK2, 0%.

For the compound `O=C(Nc1cccc(-c2nn3ncccc3c2-c2ccnc(Nc3cccc(C(F)(F)F)c3)n2)c1)c1c(F)cccc1F` [GSK299495], the “%Inh” value in the assay on KIT-autoinhibited is 0%; in the assay with KIT, 98.7%; in the assay on LATS1 it was 13%; in the assay on LATS2 it was 6%; in the assay on LCK, 98.2%; in the assay with LIMK1, 9%. Also, the “%Inh” value worked out at 0% with LIMK2, 0% in the assay with LKB1, 96.6% in the assay with LOK and 0% in the assay with LRRK2.

Take `Nc1nccc(-c2c(-c3ccc(F)cc3)ncn2C2CCN(CC(F)(F)F)CC2)n1` [SB-236560]: the “%Inh” value in the assay with KIT-autoinhibited came out at 11%; in the assay on KIT, 0%; with LATS1, 0%; with LATS2, 69%; in the assay with LCK it was 0%; with LIMK1, 5%. For the same compound, the “%Inh” value with LIMK2 is recorded as 0%; with LKB1, 0%; in the assay with LOK it was 2%; in the assay on LRRK2 it was 0%.

In the case of `Cc1cccc(-c2nc(Nc3ccc4ncsc4c3)c3ccccc3n2)n1` [GW867588], the “%Inh” value in the assay on KIT-autoinhibited worked out at 12%; with KIT, 0%; in the assay on LATS1, 2%; in the assay with LATS2, 0%; in the assay on LCK, 9%; in the assay on LIMK1 it was 4%. Further, the “%Inh” value in the assay with LIMK2 amounted to 0%; in the assay on LKB1, 23%; in the assay with LOK it was 27%; in the assay with LRRK2 it was 60%.

With `COc1cc2c(cc1OC[C@@H](O)CO)ncc1c3ccc(C#N)cc3[nH]c21`, the “%Inh” value is recorded as 48% in the assay on KIT-autoinhibited; 63% in the assay with KIT; 0% in the assay on LATS1; 41% with LATS2; 0% in the assay with LCK; 0% with LIMK1. Also, the “%Inh” value in the assay on LIMK2 is recorded as 0%; in the assay on LKB1, 0%; in the assay on LOK it was 20%; in the assay on LRRK2, 93.1%.

As for `CCCCCc1nc2c(N)ncnc2n1CCCCC` [SKF-97255], the “%Inh” value in the assay with KIT-autoinhibited was found to be 16%; in the assay on KIT, 17%; in the assay with LATS1, 0%; in the assay with LATS2, 0%; in the assay with LCK it was 5%; with LIMK1, 0%. For the same compound, the “%Inh” value in the assay on LIMK2 is given as 0%; in the assay on LKB1, 60%; in the assay with LOK it was 14%; in the assay with LRRK2 it was 0%.

As to `O=c1cc(N2CCOCC2)nc2n(Cc3cccc(F)c3)ccn12` [GSK2297430], the “%Inh” value stood at 0% in the assay on KIT-autoinhibited; 10% in the assay with KIT; 0% in the assay with LATS1; 0% with LATS2; 23% in the assay with LCK; 9% in the assay on LIMK1. For the same compound, the “%Inh” value with LIMK2 was 5%; with LKB1, 0%; in the assay with LOK, 0%; in the assay with LRRK2, 31%.

In the case of `Cc1cccc(-c2nc(-c3ccc(S(C)(=O)=O)cc3)sc2-c2ccncc2)c1`, the “%Inh” value was determined as 7% in the assay with KIT-autoinhibited; 18% in the assay on KIT; 36% in the assay with LATS1; 50% in the assay on LATS2; 23% in the assay on LCK; 0% in the assay with LIMK1. The “%Inh” value was 1% with LIMK2, 0% in the assay on LKB1, 0% in the assay on LOK and 2% with LRRK2.

With `Cc1cccc(Cn2ccn3c(=O)cc(N4CCOCC4)nc23)c1` [GSK2297542], the “%Inh” value in the assay on KIT-autoinhibited is on record as 1%; in the assay on KIT, 38%; with LATS1, 28%; with LATS2, 10%; with LCK, 26%; in the assay on LIMK1, 2%. Besides, the “%Inh” value with LIMK2 is 10%; in the assay on LKB1, 21%; with LOK, 0%; in the assay with LRRK2, 0%.

As for `Cc1ccc(NC(=O)c2ccnc(N3CCN(C)CC3)c2)cc1-c1ccc(C(=O)NCC2CC2)cc1` [GW775604], the “%Inh” value came to 0% in the assay with KIT-autoinhibited; 27% in the assay on KIT; 0% in the assay on LATS1; 0% with LATS2; 0% in the assay with LCK; 0% with LIMK1. Moreover, the “%Inh” value in the assay on LIMK2 amounted to 0%; in the assay with LKB1 it was 28%; with LOK, 9%; in the assay on LRRK2, 0%.

On to `O=c1cc(N2CCOCC2)nc2n(Cc3cccc(C(F)(F)F)c3)ccn12` [GSK2297543], for which the “%Inh” value is listed as 2% with KIT-autoinhibited; 13% with KIT; 0% in the assay on LATS1; 0% with LATS2; 22% with LCK; 0% in the assay on LIMK1. Besides, the “%Inh” value is 7% in the assay on LIMK2, 10% with LKB1, 0% in the assay with LOK and 0% with LRRK2.

For the compound `Cc1cn2c(=O)cc(N3CCOCC3)nc2n1Cc1cccc(Cl)c1Cl` [GSK2334006], the “%Inh” value with KIT-autoinhibited was found to be 0%; with KIT, 39%; in the assay with LATS1, 0%; in the assay on LATS2, 0%; in the assay on LCK, 46%; in the assay with LIMK1, 0%. Moreover, the “%Inh” value in the assay with LIMK2 worked out at 6%; in the assay on LKB1 it was 0%; in the assay on LOK it was 0%; in the assay on LRRK2 it was 30%.

Turning to `CN1c2ccc(CNc3ccc(F)cc3)cc2-c2c(cnn2C)S1(=O)=O`, the “%Inh” value came out at 15% with KIT-autoinhibited; 0% in the assay on KIT; 0% in the assay with LATS1; 0% in the assay on LATS2; 7% with LCK; 0% in the assay on LIMK1. Moreover, the “%Inh” value worked out at 0% in the assay on LIMK2, 8% with LKB1, 0% in the assay with LOK and 0% with LRRK2.

As for `Cl.Oc1cccc(Nc2ccnc3cc(-c4ccncc4)ccc23)c1` [GW494601], the “%Inh” value in the assay on KIT-autoinhibited was 32%; in the assay with KIT it was 99.8%; with LATS1 it was 6%; in the assay with LATS2, 0%; in the assay with LCK it was 98.7%; in the assay with LIMK1 it was 0%. Moreover, the “%Inh” value is reported as 6% in the assay on LIMK2, 0% in the assay with LKB1, 31% with LOK and 75% in the assay with LRRK2.

On to `C[C@@H](Oc1cc(-n2cnc3ccc(NC(=O)NC(C)(C)C)cc32)sc1C(N)=O)c1ccccc1Cl` [GSK346294], for which the “%Inh” value came out at 1% in the assay with KIT-autoinhibited; 20% with KIT; 0% in the assay on LATS1; 12% with LATS2; 37% in the assay on LCK; 0% in the assay with LIMK1. In addition, the “%Inh” value is recorded as 25% in the assay with LIMK2, 4% in the assay on LKB1, 36% in the assay on LOK and 0% with LRRK2.

Take `O=C(NOCC1CC1)c1ccc(F)c(F)c1Nc1ccc(I)cc1Cl`: the “%Inh” value in the assay on KIT-autoinhibited came out at 0%; in the assay with KIT, 0%; in the assay with LATS1, 0%; with LATS2 it was 7%; with LCK it was 0%; with LIMK1, 0%. In addition, the “%Inh” value with LIMK2, with LKB1, in the assay with LOK and in the assay on LRRK2 was 0% in each case.
